This is an account of results in PubChem BioAssay.

Structures are written as SMILES. The source made the active and inactive calls.

Assay [1] has as its system PRMT1 (protein arginine N-methyltransferase 1). Kind of assay: PRMT1 binders on small-molecule microarrays, primary screen, biochemical, small-molecule microarray, 635 nm fluorescence (AID 1088).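 Also: binding of Prmt1 protein to compounds spotted on small-molecule microarray slides.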 As to conditions: small-molecule microarray binding, higher = more signal.
Assay [2] can be described thus: yeast growth modulation, basal conditions, primary screen, YJM789 clinical isolate, OD600, 24 h (AID 1089).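 Also: growth of clinical yeast isolate S. cerevisiae YJM 789 seeded 1000 cells per well; test concentration not given here.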 As to conditions: S. cerevisiae YJM789 growth, higher = more signal, called active from +8 up or from −8 down.
A short description of assay [3]: fission yeast growth modulation, primary screen, strain 972, OD600, 24 h, no modulator (AID 1090).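 Also: basal condition with compound alone and no growth modifier present; test concentration not given here.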 As to conditions: S. pombe 972 growth, higher = more signal, called active from +8 up or from −8 down.
Assay [4] can be described thus: S. cerevisiae growth modulation with rapamycin, primary screen, strain BY4716, OD600, 96 h (AID 1091). Also: test concentration not given here. As to conditions: higher = more signal, called active from +8 up or from −8 down.
For assay [5], the target named is Torsin-1A-interacting protein 2 (Homo sapiens) (UniProt Q8NFQ8). Kind of assay: LULL1 binders on small-molecule microarray, primary screen, cell lysate, human LULL1 lysate, 635/667 nm fluorescence (AID 1092).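 Also: probe is lysate of COS7 cells overexpressing human LULL1; score merges per-feature 667 nm fluorescence with signal-to-noise.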 As to conditions: hLULL1 lysate binding, 635 nm fluorescence, higher = more signal.
A short description of assay [6]: E. coli growth modulation, two-sided OD650, primary screen, E. coli filamentation project, strain DRC41, 24 h (AID 1093).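 Also: MC1000 strain lacking acrAB efflux and sulA so SOS filamentation is blocked; test concentration not given here.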 The note with it: OD650, 24 h, higher = more signal, called active from +8 up or from −8 down.
Assay [7] is described as follows: small-molecule microarray binders of probe aLefty2, primary screen, biochemical, biotinylated probe, 635/667 nm fluorescence (AID 1094).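 Also: score merges spot fluorescence near 667 nm with spot signal-to-noise ratio.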 As to conditions: higher = more signal.
For assay [8], the system named is Noggin (protein binding on small-molecule microarray). Kind of assay: Noggin binders on small-molecule microarray, primary screen, biochemical, 635/667 nm fluorescence (AID 1095).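 Also: score merges 667 nm feature fluorescence with signal to noise over triplicate slides.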 The note with it: 635 nm fluorescence, higher = more signal.
Assay [9] addresses Neurogenic locus notch homolog protein 3 (Homo sapiens) (UniProt Q9UM47). Kind of assay: NOTCH3 binders on small-molecule microarray, primary screen, biochemical, 635/667 nm fluorescence (AID 1096). As to conditions: NOTCH3 binding, 635 nm fluorescence, higher = more signal.
Assay [10] in a line: small-molecule microarray binders of probe aEGFR, primary screen, biochemical, biotinylated probe, 635/667 nm fluorescence (AID 1097).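 Also: probe is a biotinylated anti-EGFR antibody binding compounds printed on slides; score combines fluorescence near 667 nm and signal to noise of each spot.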 As to conditions: higher = more signal.
For assay [11], the system named is Plasmodium falciparum Sir2 (PF13_0152, Sir2A). In words: pfSir2 binders on small-molecule microarrays, primary screen, biochemical, small-molecule microarray, 635 nm fluorescence (AID 1098).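 Also: score merges spot fluorescence intensity with its signal-to-noise ratio.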 As to conditions: small-molecule microarray binding, fluorescence 635 nm; higher = more signal.
Assay [12] is described as follows: small-molecule microarray binders of probe aDKK1, primary screen, biochemical, biotinylated probe, 635/667 nm fluorescence (AID 1099).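 Also: score merges 667nm spot fluorescence with signal to noise across triplicate slides; reference of the scale not given here.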 The note with it: higher = more signal.
Assay [13] in a line: small-molecule microarray binders of probe aCHRDL2, primary screen, biochemical, biotinylated probe, 635/667 nm fluorescence (AID 1100). As to conditions: higher = more signal.
Assay [14] can be described thus: splicing luciferase reporter signal modulators, primary screen, spliceosome inhibition project, cell-based, HEK293, splice +/- reporter (AID 1101).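 Also: HEK293 cells carrying a splicing-competent luciferase reporter gene; test concentration not given here.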 As to conditions: luminescence, 24 h, higher = more signal, called active from +8 up or from −8 down.
In assay [15] the target is Fibroblast growth factor 10 (Homo sapiens) (UniProt O15520). Kind of assay: FGF10 binders on small-molecule microarrays, primary screen, biochemical, small-molecule microarray, 635 nm fluorescence (AID 1102). As to conditions: FGF10 binding, fluorescence 635 nm, higher = more signal.
In assay [16] the test system is glycogen synthase kinase-3 (GSK3A per assay name; protocol says GSK3B). Kind of assay: GSK3 binders on small-molecule microarrays, primary screen, biochemical, small-molecule microarray, 635 nm fluorescence, GSK3A (AID 1103). Also: the record names both GSK3A and GSK3B. As to conditions: small-molecule microarray binding, fluorescence 635 nm; higher = more signal.
For assay [17], the target named is Epidermal growth factor receptor (Homo sapiens) (UniProt P00533). Kind of assay: EGFR binders on small-molecule microarrays, primary screen, biochemical, small-molecule microarray, 635 nm fluorescence (AID 1104).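 Also: score merges 667 nm emission intensity with spot signal to noise over triplicate slides.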 As to conditions: EGFR binding, higher = more signal.
For assay [18], the target named is Follistatin-related protein 3 (Homo sapiens) (UniProt O95633). In words: FSTL3 binders on small-molecule microarrays, primary screen, biochemical, small-molecule microarray, 635 nm fluorescence (AID 1105).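 Also: score merges emission near 667 nm and signal to noise per printed spot across three slides.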 The note with it: FSTL3 binding, higher = more signal.
Assay [19] addresses Dickkopf-related protein 1 (Homo sapiens) (UniProt O94907). Kind of assay: DKK1 binders on small-molecule microarrays, primary screen, biochemical, small-molecule microarray, 635 nm fluorescence scan (AID 1106).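 Also: score merges emission near 667 nm with signal to noise over three replicate slides.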 The note with it: DKK1 binding, higher = more signal.
The test system of assay [20] is Inhibin beta A chain (activin A). Kind of assay: INHBA (activin A) binders on microarrays, primary screen, biochemical, small-molecule microarray, 635 nm fluorescence scan (AID 1107).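 Also: mouse activin A protein probed at 4.33 µg/mL on printed slides; score merges bound-protein fluorescence near 667 nm with spot signal-to-noise.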 As to conditions: small-molecule microarray binding, higher = more signal.

Dickkopf-related protein 1 (Homo sapiens), sequence (O94907 whole entry, looked up): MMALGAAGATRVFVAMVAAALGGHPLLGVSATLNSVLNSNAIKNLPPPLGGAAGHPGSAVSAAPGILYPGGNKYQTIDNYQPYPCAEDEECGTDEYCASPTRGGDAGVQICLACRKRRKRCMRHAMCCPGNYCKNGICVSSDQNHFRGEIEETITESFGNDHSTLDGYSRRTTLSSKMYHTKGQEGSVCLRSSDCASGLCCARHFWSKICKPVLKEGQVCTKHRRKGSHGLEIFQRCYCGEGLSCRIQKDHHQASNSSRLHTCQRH
Follistatin-related protein 3 (Homo sapiens), sequence (O95633 whole entry, looked up): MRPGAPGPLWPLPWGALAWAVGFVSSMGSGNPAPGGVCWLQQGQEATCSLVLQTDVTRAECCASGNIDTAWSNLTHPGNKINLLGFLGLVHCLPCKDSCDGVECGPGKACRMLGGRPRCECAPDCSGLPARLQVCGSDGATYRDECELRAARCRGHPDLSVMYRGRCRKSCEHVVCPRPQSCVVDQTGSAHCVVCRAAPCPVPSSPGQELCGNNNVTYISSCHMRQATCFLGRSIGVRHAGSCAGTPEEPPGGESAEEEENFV
Epidermal growth factor receptor (Homo sapiens), sequence (P00533 whole entry, looked up): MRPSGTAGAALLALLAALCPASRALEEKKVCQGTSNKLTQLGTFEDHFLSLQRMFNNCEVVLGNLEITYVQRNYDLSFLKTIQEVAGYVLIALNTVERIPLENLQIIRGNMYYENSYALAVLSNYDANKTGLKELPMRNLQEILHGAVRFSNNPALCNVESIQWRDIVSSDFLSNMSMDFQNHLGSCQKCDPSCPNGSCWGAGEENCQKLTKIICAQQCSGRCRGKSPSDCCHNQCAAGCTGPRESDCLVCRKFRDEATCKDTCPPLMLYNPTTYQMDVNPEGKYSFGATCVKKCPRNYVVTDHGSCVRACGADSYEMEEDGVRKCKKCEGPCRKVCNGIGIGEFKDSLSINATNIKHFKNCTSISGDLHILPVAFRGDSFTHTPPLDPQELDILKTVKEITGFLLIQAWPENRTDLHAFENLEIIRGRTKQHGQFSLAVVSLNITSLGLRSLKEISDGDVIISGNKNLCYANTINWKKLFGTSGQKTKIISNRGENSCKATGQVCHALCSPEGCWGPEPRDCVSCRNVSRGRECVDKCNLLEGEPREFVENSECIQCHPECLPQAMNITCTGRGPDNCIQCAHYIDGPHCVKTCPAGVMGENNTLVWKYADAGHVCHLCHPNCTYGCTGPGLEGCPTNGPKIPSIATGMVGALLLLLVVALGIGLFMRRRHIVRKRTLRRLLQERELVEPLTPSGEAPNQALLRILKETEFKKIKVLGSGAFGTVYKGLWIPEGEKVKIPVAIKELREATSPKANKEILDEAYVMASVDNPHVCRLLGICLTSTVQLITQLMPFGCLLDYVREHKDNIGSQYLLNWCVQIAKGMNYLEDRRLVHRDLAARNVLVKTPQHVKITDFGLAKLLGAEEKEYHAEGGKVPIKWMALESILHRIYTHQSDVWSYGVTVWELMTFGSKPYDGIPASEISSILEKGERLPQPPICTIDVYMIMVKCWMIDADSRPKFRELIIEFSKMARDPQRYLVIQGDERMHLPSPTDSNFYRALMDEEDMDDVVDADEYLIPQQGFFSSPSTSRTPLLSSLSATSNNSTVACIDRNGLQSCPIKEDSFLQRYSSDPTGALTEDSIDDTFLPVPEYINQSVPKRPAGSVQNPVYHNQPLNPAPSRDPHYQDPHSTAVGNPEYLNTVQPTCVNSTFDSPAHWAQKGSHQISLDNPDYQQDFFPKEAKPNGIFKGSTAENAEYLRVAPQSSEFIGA
Torsin-1A-interacting protein 2 (Homo sapiens), sequence (Q8NFQ8 whole entry, looked up): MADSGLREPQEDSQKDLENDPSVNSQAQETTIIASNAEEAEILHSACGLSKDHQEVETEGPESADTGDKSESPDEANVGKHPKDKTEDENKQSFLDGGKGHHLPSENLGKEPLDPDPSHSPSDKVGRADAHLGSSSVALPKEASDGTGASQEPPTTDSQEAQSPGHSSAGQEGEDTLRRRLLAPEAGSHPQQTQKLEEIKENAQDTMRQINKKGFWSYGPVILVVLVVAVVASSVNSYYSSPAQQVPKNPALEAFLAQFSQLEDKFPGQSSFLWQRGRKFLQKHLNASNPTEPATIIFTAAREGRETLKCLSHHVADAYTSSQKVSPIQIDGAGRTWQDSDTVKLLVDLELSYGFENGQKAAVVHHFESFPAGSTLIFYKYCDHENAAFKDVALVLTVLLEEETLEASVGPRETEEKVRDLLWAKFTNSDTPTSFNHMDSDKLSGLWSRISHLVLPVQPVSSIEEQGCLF
Fibroblast growth factor 10 (Homo sapiens), sequence (O15520 whole entry, looked up): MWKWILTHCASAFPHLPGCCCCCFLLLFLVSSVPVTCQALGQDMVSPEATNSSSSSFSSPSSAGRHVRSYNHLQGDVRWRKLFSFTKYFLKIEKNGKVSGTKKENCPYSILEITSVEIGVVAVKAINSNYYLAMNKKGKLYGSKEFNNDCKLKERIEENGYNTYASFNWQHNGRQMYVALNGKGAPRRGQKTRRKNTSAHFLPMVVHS
Neurogenic locus notch homolog protein 3 (Homo sapiens), sequence (Q9UM47 whole entry, looked up): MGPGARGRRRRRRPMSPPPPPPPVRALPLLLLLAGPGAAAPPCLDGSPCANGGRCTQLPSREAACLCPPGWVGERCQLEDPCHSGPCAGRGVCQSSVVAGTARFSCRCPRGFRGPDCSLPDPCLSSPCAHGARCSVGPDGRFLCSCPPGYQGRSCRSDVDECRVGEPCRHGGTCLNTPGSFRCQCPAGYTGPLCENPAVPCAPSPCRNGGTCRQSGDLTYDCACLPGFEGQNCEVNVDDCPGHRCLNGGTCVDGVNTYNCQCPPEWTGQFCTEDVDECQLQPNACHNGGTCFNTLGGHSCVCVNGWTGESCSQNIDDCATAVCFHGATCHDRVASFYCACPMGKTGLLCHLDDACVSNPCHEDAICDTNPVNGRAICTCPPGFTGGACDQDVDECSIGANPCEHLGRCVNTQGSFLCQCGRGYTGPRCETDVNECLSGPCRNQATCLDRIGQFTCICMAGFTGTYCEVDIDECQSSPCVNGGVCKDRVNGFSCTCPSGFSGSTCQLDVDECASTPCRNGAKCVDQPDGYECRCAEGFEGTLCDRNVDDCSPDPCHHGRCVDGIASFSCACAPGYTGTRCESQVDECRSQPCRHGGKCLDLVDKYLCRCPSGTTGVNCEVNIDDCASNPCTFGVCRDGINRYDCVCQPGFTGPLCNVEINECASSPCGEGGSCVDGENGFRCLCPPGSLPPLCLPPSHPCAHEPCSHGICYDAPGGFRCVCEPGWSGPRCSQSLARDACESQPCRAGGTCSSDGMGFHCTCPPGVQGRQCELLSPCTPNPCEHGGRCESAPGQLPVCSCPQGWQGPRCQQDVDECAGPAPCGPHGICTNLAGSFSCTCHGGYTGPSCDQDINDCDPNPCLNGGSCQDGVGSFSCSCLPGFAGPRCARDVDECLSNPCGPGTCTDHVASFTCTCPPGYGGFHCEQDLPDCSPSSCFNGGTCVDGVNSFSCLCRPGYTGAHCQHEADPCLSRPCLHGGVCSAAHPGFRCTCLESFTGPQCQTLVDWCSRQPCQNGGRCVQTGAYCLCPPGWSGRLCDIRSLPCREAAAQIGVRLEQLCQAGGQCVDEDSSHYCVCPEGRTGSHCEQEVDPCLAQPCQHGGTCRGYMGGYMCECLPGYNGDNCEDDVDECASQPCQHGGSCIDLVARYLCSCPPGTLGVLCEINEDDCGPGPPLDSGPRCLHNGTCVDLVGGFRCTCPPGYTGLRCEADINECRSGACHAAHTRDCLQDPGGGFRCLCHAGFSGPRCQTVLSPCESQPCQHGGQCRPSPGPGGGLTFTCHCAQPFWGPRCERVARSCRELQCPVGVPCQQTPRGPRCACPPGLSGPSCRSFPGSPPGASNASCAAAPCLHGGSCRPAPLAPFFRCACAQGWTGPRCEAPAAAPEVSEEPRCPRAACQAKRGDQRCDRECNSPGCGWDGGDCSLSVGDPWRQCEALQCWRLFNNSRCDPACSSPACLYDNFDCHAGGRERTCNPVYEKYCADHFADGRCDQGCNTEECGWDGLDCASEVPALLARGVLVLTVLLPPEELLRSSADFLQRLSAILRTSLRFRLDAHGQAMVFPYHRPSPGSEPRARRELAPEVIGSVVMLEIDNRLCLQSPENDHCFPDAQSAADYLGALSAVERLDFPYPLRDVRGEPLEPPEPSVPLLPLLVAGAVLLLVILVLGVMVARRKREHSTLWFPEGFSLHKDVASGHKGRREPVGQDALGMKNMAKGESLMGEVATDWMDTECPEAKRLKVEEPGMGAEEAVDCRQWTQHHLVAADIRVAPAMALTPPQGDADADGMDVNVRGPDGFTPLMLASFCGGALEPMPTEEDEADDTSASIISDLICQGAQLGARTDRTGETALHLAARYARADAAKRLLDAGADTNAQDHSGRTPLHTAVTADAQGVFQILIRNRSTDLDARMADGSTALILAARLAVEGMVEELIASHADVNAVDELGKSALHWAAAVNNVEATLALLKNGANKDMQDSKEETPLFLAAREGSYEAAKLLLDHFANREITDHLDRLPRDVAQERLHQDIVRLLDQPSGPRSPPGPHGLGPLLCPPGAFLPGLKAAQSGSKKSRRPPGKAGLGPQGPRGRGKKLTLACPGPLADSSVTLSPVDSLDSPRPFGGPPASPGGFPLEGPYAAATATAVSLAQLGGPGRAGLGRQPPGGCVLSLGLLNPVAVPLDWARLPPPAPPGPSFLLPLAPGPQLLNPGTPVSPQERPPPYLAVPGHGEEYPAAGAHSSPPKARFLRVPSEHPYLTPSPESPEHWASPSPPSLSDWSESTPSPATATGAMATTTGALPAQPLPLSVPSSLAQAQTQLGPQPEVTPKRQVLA

As for `COCCOC(=O)N1C(=O)[C@@]2(c3cc(C#Cc4ccc(OC)cc4)ccc31)[C@H](c1ccc(O)cc1)N1[C@H](c3ccccc3)[C@H](c3ccccc3)OC(=O)[C@H]1[C@@H]2C(N)=O`, the composite z-score in [1] was 1.55; in [5], 2.93; in assay [7], -0.145; in [8], 0.977; in assay [9] it was 1.1; in [10], 0.0026. Besides, the composite z-score in assay [11] is 1.49; in [12], -0.0422; in assay [13] it was -0.21; in assay [15], 1.1; in assay [16], 1.25; in [17] it was 0.655. Also, the figures for the composite z-score in [18], in assay [19] and in [20] were 1.4, 0.56 and 0.213, respectively. For the same compound, the z-score was 0.0655 (inactive) in assay [2]; -0.118 (inactive) in assay [3]; -0.0092 (inactive) in assay [4]; 0.04 (inactive) in [6]; -1.95 (inactive) in [14].
With `O=C1[C@H]2[C@H]3[C@H](O)[C@H](O)CC(=NO[C@@H]4O[C@H](CO)[C@@H](O)[C@H](O)[C@H]4O)[C@H]3CC[C@H]2C(=O)N1Cc1ccc2c(c1)OCO2`, the composite z-score in assay [1] was 0.661; in [5] it was 2.14; in [7], 0.0835; in [8] it was -0.246; in [9], -0.133; in [10], -0.17. In addition, the composite z-score is 0.381 in assay [11]; 0.215 in assay [12]; 0.821 in assay [13]; -0.0585 in [15]; -0.417 in assay [16]; -0.678 in [17]. The composite z-score in [18] is -0.387; in [19] it was -0.899; in assay [20], -0.401. Further, the z-score was 0.827 (inactive) in [2]; 0.918 (inactive) in [3]; -0.297 (inactive) in [4]; 0.529 (inactive) in assay [6]; -0.0194 (inactive) in [14].
For the compound `O=C1C[C@@H](O)[C@@H](O)[C@@H]2[C@@H]3C(=O)N(C4CCCCC4)C(=O)[C@@H]3CC[C@H]12`, the composite z-score is 0.387 in assay [1]; 0.294 in assay [5]; -0.185 in assay [7]; 0.467 in assay [8]; 0.786 in assay [9]; -0.127 in assay [10]. Also, the composite z-score is 0.523 in assay [11]; -0.376 in assay [12]; -0.711 in assay [13]; 0.438 in assay [15]; 0.919 in assay [16]; 0.634 in [17]. The values for the composite z-score in assay [18], in assay [19] and in assay [20] were 0.553, 0.718 and -0.294, respectively. The z-score in [2] was -0.16 (inactive); in assay [3], -0.268 (inactive); in assay [4] it was 0.0415 (inactive); in assay [6], 0.666 (inactive); in [14], 0.804 (inactive).
As for `COc1ccc(O[C@H]2C=C[C@@H](c3ccccc3)O[C@@H]2COC(=O)CCC(C)=NOCC[C@@H]2C=C[C@H](OC(C)=O)[C@@H](COC(C)=O)O2)cc1`, the composite z-score in assay [1] was 0.135; in assay [5], 1.69; in [7], 0.113; in assay [8], 0.476; in assay [9], 0.319; in [10], -0.039. In addition, the composite z-score is 0.868 in assay [11]; -0.0184 in assay [12]; -0.483 in assay [13]; -0.249 in [15]; -0.362 in assay [16]; 0.275 in assay [17]. Further, the composite z-score in assay [18] was 0.415; in assay [19], 0.371; in assay [20] it was 1.22. The z-score in assay [2] is -0.209 (inactive); in assay [3], 0.951 (inactive); in assay [4] it was 1.62 (inactive); in assay [6] it was -0.211 (inactive); in assay [14], -0.484 (inactive).
Regarding `CN(C)CCCNC(=O)[C@@H]1c2ccccc2C(=O)N(Cc2cc(F)cc(C(F)(F)F)c2)[C@H]1c1ccc(CO)cc1`, the composite z-score in assay [1] was 1.56; in [5], 2.93; in assay [7], -0.166; in assay [8], -0.0315; in assay [9] it was -1.2; in assay [10] it was -0.174. In addition, the composite z-score in assay [11] was 1.75; in assay [12], -0.132; in assay [13], 0.17; in [15] it was 0.159; in assay [16], 0.922; in assay [17] it was 0.368. Besides, the composite z-score in [18] is -1.1; in [19], 0.0959; in [20], -0.217. Moreover, the z-score in assay [2] is -0.414 (inactive); in [3], -0.627 (inactive); in assay [4] it was -0.917 (inactive); in assay [6] it was -0.66 (inactive); in assay [14], -1 (inactive).
